Measurements: PubChem BioAssay AID1159580 (chemical genetic matrix, 2015)
Hit rate of the full screen: of about 5,500 compounds, about 2,000 (36%) were called active. Another 18% or so got no clear call; they are omitted. Cut-off read from the data, not from the text of the source: active = normalized growth mostly below about 0.91 (no sharp cut-off); inconclusive = no clear call, values can overlap the other calls; inactive = mostly above about 0.92. This is one part of the list.

Test: chemical genetic growth profiling, strain panel (AID 1159580);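 note: tested at 20 µM; growth read once vehicle control cultures reached saturation at 30 °C; 1 = growth at the plate median or of vehicle wells; lower values mean less growth of the strain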
Conditions: growth OD

Measured: normalized growth

C=CCC1(C(C)CCC)C(=O)N=C(S)NC1=O (configuration not stated)
inactive: S. cerevisiae deletion strains, locus YJR075W, strain HOC1, active compounds read low 1.04 | S. cerevisiae deletion strains, locus YKL009W, strain mrt4, active compounds read low 0.963 | S. cerevisiae deletion strains, locus YKL068W, active compounds read low 0.969 | S. cerevisiae deletion strains, locus YKL085W, strain MDH1 (second series), active compounds read low 0.983 | S. cerevisiae deletion strains, locus YKL085W, strain MDH1, active compounds read low 0.983 | S. cerevisiae deletion strains, locus YKL160W, strain elf1, active compounds read low 0.972 | S. cerevisiae deletion strains, locus YKL190W, strain CNB1, active compounds read low 0.992 | S. cerevisiae deletion strains, locus YKR001C, strain vps1, active compounds read low 0.993 | S. cerevisiae deletion strains, locus YKR026C, strain gcn3, active compounds read low 0.925 | S. cerevisiae deletion strains, locus YKR091W, strain srl3, active compounds read low 0.978 | S. cerevisiae deletion strains, locus YLL001W, strain dnm1, active compounds read low 0.942 | S. cerevisiae deletion strains, locus YLL026W, active compounds read low 0.994 | S. cerevisiae deletion strains, locus YLL041C, strain sdh2, active compounds read low 0.974 | S. cerevisiae deletion strains, locus YLR027C, strain aat2, active compounds read low 0.979 | S. cerevisiae deletion strains, locus YLR039C, strain RIC1, active compounds read low 0.891 | S. cerevisiae deletion strains, locus YLR058C, strain SHM2, active compounds read low 0.988 | S. cerevisiae deletion strains, locus YLR102C, strain apc9, active compounds read low 0.966 | S. cerevisiae deletion strains, locus YLR113W, strain HOG1, active compounds read low 0.977 | S. cerevisiae deletion strains, locus YLR221C, strain rsa3, active compounds read low 1 | S. cerevisiae deletion strains, locus YLR258W, strain gsy2, active compounds read low 0.967 | S. cerevisiae deletion strains, locus YLR262C, strain YPT6 (second series), active compounds read low 0.905 | S. cerevisiae deletion strains, locus YLR262C, strain YPT6, active compounds read low 0.853 | S. cerevisiae deletion strains, locus YLR268W, strain sec22, active compounds read low 0.992 | S. cerevisiae deletion strains, locus YLR320W, strain mms22, active compounds read low 1.01 | S. cerevisiae deletion strains, locus YLR330W, strain CHS5, active compounds read low 0.979 | S. cerevisiae deletion strains, locus YLR342W, strain FKS1 (second series), active compounds read low 0.916 | S. cerevisiae deletion strains, locus YLR342W, strain FKS1, active compounds read low 0.978 | S. cerevisiae deletion strains, locus YLR357W, strain rsc2, active compounds read low 0.978 | S. cerevisiae deletion strains, locus YLR370C, strain arc18, active compounds read low 0.99 | S. cerevisiae deletion strains, locus YLR371W, strain rom2, active compounds read low 0.957 | S. cerevisiae deletion strains, locus YLR384C, strain iki3, active compounds read low 0.944 | S. cerevisiae deletion strains, locus YLR418C, strain cdc73, active compounds read low 1.04 | S. cerevisiae deletion strains, locus YML016C, strain PPZ1, active compounds read low 0.994 | S. cerevisiae deletion strains, locus YML032C, strain rad52, active compounds read low 0.957 | S. cerevisiae deletion strains, locus YML120C, strain ndi1, active compounds read low 0.988 | S. cerevisiae deletion strains, locus YML124C, strain tub3, active compounds read low 0.981 | S. cerevisiae deletion strains, locus YMR058W, strain fet3, active compounds read low 0.977 | S. cerevisiae deletion strains, locus YMR078C, strain ctf18, active compounds read low 0.972 | S. cerevisiae deletion strains, locus YMR125W, strain sto1, active compounds read low 0.923 | S. cerevisiae deletion strains, locus YMR129W, active compounds read low 0.978 | S. cerevisiae deletion strains, locus YMR205C, strain PFK2, active compounds read low 0.965 | S. cerevisiae deletion strains, locus YMR223W, strain ubp8, active compounds read low 0.979 | S. cerevisiae deletion strains, locus YMR231W, strain pep5, active compounds read low 0.963 | S. cerevisiae deletion strains, locus YMR263W, strain SAP30, active compounds read low 1.01 | S. cerevisiae deletion strains, locus YMR307W, strain GAS1, active compounds read low 1.02 | S. cerevisiae deletion strains, locus YNL067W, strain RPL9B, active compounds read low 1.02 | S. cerevisiae deletion strains, locus YNL071W, strain lat1, active compounds read low 1 | S. cerevisiae deletion strains, locus YNL128W, strain TEP1, active compounds read low 1.01 | S. cerevisiae deletion strains, locus YNL153C, strain GIM3, active compounds read low 1.03 | S. cerevisiae deletion strains, locus YNL183C, strain NPR1, active compounds read low 0.929 | S. cerevisiae deletion strains, locus YNL209W, strain ssb2, active compounds read low 0.976 | S. cerevisiae deletion strains, locus YNL233W, strain BNI4, active compounds read low 1.03 | S. cerevisiae deletion strains, locus YNL248C, strain rpa49, active compounds read low 0.914 | S. cerevisiae deletion strains, locus YNL250W, strain rad50, active compounds read low 0.963 | S. cerevisiae deletion strains, locus YNL271C, strain bni1, active compounds read low 0.98 | S. cerevisiae deletion strains, locus YNL298W, strain CLA4, active compounds read low 0.978 | S. cerevisiae deletion strains, locus YNL307C, strain MCK1, active compounds read low 0.961 | S. cerevisiae deletion strains, locus YNL322C, strain KRE1 (second series), active compounds read low 0.969 | S. cerevisiae deletion strains, locus YNL322C, strain KRE1, active compounds read low 0.989 | S. cerevisiae deletion strains, locus YNR049C, strain mso1, active compounds read low 0.97 | S. cerevisiae deletion strains, locus YNR052C, strain pop2, active compounds read low 0.995 | S. cerevisiae deletion strains, locus YOL006C, strain TOP1, active compounds read low 1.06 | S. cerevisiae deletion strains, locus YOL012C, strain htz1 1.08 | S. cerevisiae deletion strains, locus YOL147C, strain pex11, active compounds read low 0.99 | S. cerevisiae deletion strains, locus YOR001W, strain rrp6, active compounds read low 0.952 | S. cerevisiae deletion strains, locus YOR061W, strain CKA2, active compounds read low 0.99 | S. cerevisiae deletion strains, locus YOR069W, strain VPS5, active compounds read low 0.974 | S. cerevisiae deletion strains, locus YOR070C, strain gyp1, active compounds read low 0.991 | S. cerevisiae deletion strains, locus YOR080W, strain dia2, active compounds read low 0.959 | S. cerevisiae deletion strains, locus YOR083W, strain WHI5, active compounds read low 0.976 | S. cerevisiae deletion strains, locus YOR106W, strain vam3, active compounds read low 0.941 | S. cerevisiae deletion strains, locus YOR136W, strain idh2, active compounds read low 0.993 | S. cerevisiae deletion strains, locus YOR144C, strain elg1, active compounds read low 0.991 | S. cerevisiae deletion strains, locus YOR184W, strain ser1, active compounds read low 0.949 | S. cerevisiae deletion strains, locus YOR231W, strain MKK1, active compounds read low 0.984 | S. cerevisiae deletion strains, locus YOR265W, strain rbl2, active compounds read low 0.976 | S. cerevisiae deletion strains, locus YOR270C, strain vph1, active compounds read low 0.912 | S. cerevisiae deletion strains, locus YOR290C, strain snf2, active compounds read low 0.996 | S. cerevisiae deletion strains, locus YOR316C, strain cot1, active compounds read low 0.981 | S. cerevisiae deletion strains, locus YPL051W, strain arl3, active compounds read low 0.979 | S. cerevisiae deletion strains, locus YPL055C, strain LGE1, active compounds read low 1.02 | S. cerevisiae deletion strains, locus YPL078C, strain atp4, active compounds read low 0.937 | S. cerevisiae deletion strains, locus YPL106C, strain sse1, active compounds read low 0.988 | S. cerevisiae deletion strains, locus YPL240C, strain hsp82, active compounds read low 0.97 | S. cerevisiae deletion strains, locus YPL241C, strain CIN2, active compounds read low 0.99 | S. cerevisiae deletion strains, locus YPL256C, strain CLN2, active compounds read low 0.996 | S. cerevisiae deletion strains, locus YPR119W, strain clb2, active compounds read low 0.99 | S. cerevisiae deletion strains, locus YPR141C, strain kar3, active compounds read low 0.977 | S. cerevisiae deletion strains, locus YPR163C, strain tif3, active compounds read low 0.985 | S. cerevisiae deletion strains, locus YPR167C, strain met16, active compounds read low 0.981 | S. cerevisiae deletion strains, strain wtn01, active compounds read low 0.98 | S. cerevisiae strains, strain wild type, active compounds read low 0.986
